# Experimental data reported in PubChem BioAssay AID1159580 (chemical genetic matrix, 2015).
# Hit rate of the full screen: of about 5,500 compounds, about 2,000 (36%) were called active. Roughly 18% stayed inconclusive and do not appear here. The list shows a part of the results. Values without a mark were called inactive. No stated cut-off is given here; in the data, active means normalized growth mostly below about 0.91 (no sharp cut-off); inconclusive means no clear call, values can overlap the other calls; inactive means mostly above about 0.92.
# Assay: chemical genetic growth profiling, strain panel (AID 1159580);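 further: tested at 20 µM; growth read once vehicle control cultures reached saturation at 30 °C; 1 = growth at the plate median or of vehicle wells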
# Details: growth OD
smiles,measurement,setting,value
Nc1nc2c(ncn2C2C[C@H](O)[C@@H](CO)O2)c(=O)[nH]1 (stereo partly specified),normalized growth,"S. cerevisiae deletion strains, locus YAL013W, strain DEP1, stronger effect = lower value",0.995
same,normalized growth,"S. cerevisiae deletion strains, locus YBR021W, strain FUR4, stronger effect = lower value",1
same,normalized growth,"S. cerevisiae deletion strains, locus YBR229C, strain ROT2, stronger effect = lower value",0.997
same,normalized growth,"S. cerevisiae deletion strains, locus YCL029C, strain bik1, stronger effect = lower value",0.573 (active)
same,normalized growth,"S. cerevisiae deletion strains, locus YDL035C, strain GPR1, stronger effect = lower value",1.02
same,normalized growth,"S. cerevisiae deletion strains, locus YDL074C, strain BRE1, stronger effect = lower value",1.02
same,normalized growth,"S. cerevisiae deletion strains, locus YDL101C, strain DUN1, stronger effect = lower value",1
same,normalized growth,"S. cerevisiae deletion strains, locus YDL134C, strain PPH21, stronger effect = lower value",1.01
same,normalized growth,"S. cerevisiae deletion strains, locus YDL185W, strain tfp1, stronger effect = lower value",0.999
same,normalized growth,"S. cerevisiae deletion strains, locus YDL192W, strain arf1, stronger effect = lower value",0.179 (active)
same,normalized growth,"S. cerevisiae deletion strains, locus YDR101C, strain arx1, stronger effect = lower value",0.447 (active)
same,normalized growth,"S. cerevisiae deletion strains, locus YDR150W, strain NUM1, stronger effect = lower value",1.02
same,normalized growth,"S. cerevisiae deletion strains, locus YDR162C, strain NBP2, stronger effect = lower value",1
same,normalized growth,"S. cerevisiae deletion strains, locus YDR318W, strain mcm21, stronger effect = lower value",0.322 (active)
same,normalized growth,"S. cerevisiae deletion strains, locus YDR388W, stronger effect = lower value",0.162 (active)
same,normalized growth,"S. cerevisiae deletion strains, locus YDR502C, strain sam2, stronger effect = lower value",0.359 (active)
same,normalized growth,"S. cerevisiae deletion strains, locus YEL061C, strain CIN8, stronger effect = lower value",0.979
same,normalized growth,"S. cerevisiae deletion strains, locus YER110C, stronger effect = lower value",0.627 (active)
same,normalized growth,"S. cerevisiae deletion strains, locus YER155C, strain BEM2, stronger effect = lower value",0.994
same,normalized growth,"S. cerevisiae deletion strains, locus YER167W, strain BCK2, stronger effect = lower value",1.01
same,normalized growth,"S. cerevisiae deletion strains, locus YGL078C, strain dbp3, stronger effect = lower value",1
same,normalized growth,"S. cerevisiae deletion strains, locus YGL086W, strain mad1, stronger effect = lower value",0.357 (active)
same,normalized growth,"S. cerevisiae deletion strains, locus YGL248W, strain PDE1, stronger effect = lower value",0.996
same,normalized growth,"S. cerevisiae deletion strains, locus YGR078C, strain PAC10, stronger effect = lower value",1
same,normalized growth,"S. cerevisiae deletion strains, locus YGR135W, strain pre9, stronger effect = lower value",0.328 (active)
same,normalized growth,"S. cerevisiae deletion strains, locus YGR229C, strain SMI1, stronger effect = lower value",1.01
same,normalized growth,"S. cerevisiae deletion strains, locus YGR252W, strain gcn5, stronger effect = lower value",0.352 (active)
same,normalized growth,"S. cerevisiae deletion strains, locus YHR030C, strain SLT2, stronger effect = lower value",1.01
same,normalized growth,"S. cerevisiae deletion strains, locus YHR079C, strain IRE1 (second series), stronger effect = lower value",0.446 (active)
same,normalized growth,"S. cerevisiae deletion strains, locus YHR094C, strain hxt1, stronger effect = lower value",0.456 (active)
same,normalized growth,"S. cerevisiae deletion strains, locus YHR129C, strain ARP1, stronger effect = lower value",1
same,normalized growth,"S. cerevisiae deletion strains, locus YHR200W, strain rpn10, stronger effect = lower value",0.357 (active)
same,normalized growth,"S. cerevisiae deletion strains, locus YIL066C, strain RNR3, stronger effect = lower value",1.03
same,normalized growth,"S. cerevisiae deletion strains, locus YIL073C, strain SPO22, stronger effect = lower value",1.1
same,normalized growth,"S. cerevisiae deletion strains, locus YIL125W, strain kgd1, stronger effect = lower value",1.01
same,normalized growth,"S. cerevisiae deletion strains, locus YIR030C, strain dcg1, stronger effect = lower value",0.46 (active)
same,normalized growth,"S. cerevisiae deletion strains, locus YJL095W, strain BCK1, stronger effect = lower value",1
same,normalized growth,"S. cerevisiae deletion strains, locus YJL134W, strain LCB3, stronger effect = lower value",1
same,normalized growth,"S. cerevisiae deletion strains, locus YJL168C, strain set2, stronger effect = lower value",0.527 (active)
same,normalized growth,"S. cerevisiae deletion strains, locus YJL187C, strain SWE1 (second series), stronger effect = lower value",1.01
same,normalized growth,"S. cerevisiae deletion strains, locus YJR043C, strain POL32, stronger effect = lower value",1
same,normalized growth,"S. cerevisiae deletion strains, locus YJR075W, strain HOC1, stronger effect = lower value",0.992
same,normalized growth,"S. cerevisiae deletion strains, locus YKL009W, strain mrt4, stronger effect = lower value",1.02
same,normalized growth,"S. cerevisiae deletion strains, locus YKL068W, stronger effect = lower value",1.01
same,normalized growth,"S. cerevisiae deletion strains, locus YKL085W, strain MDH1 (second series), stronger effect = lower value",1.01
same,normalized growth,"S. cerevisiae deletion strains, locus YKL085W, strain MDH1, stronger effect = lower value",1.01
same,normalized growth,"S. cerevisiae deletion strains, locus YKL190W, strain CNB1, stronger effect = lower value",1
same,normalized growth,"S. cerevisiae deletion strains, locus YKR001C, strain vps1, stronger effect = lower value",0.189 (active)
same,normalized growth,"S. cerevisiae deletion strains, locus YLR039C, strain RIC1, stronger effect = lower value",1.02
same,normalized growth,"S. cerevisiae deletion strains, locus YLR058C, strain SHM2, stronger effect = lower value",1
same,normalized growth,"S. cerevisiae deletion strains, locus YLR102C, strain apc9, stronger effect = lower value",0.543 (active)
same,normalized growth,"S. cerevisiae deletion strains, locus YLR262C, strain YPT6, stronger effect = lower value",1.08
same,normalized growth,"S. cerevisiae deletion strains, locus YLR268W, strain sec22, stronger effect = lower value",0.406 (active)
same,normalized growth,"S. cerevisiae deletion strains, locus YLR330W, strain CHS5, stronger effect = lower value",0.995
same,normalized growth,"S. cerevisiae deletion strains, locus YLR342W, strain FKS1 (second series), stronger effect = lower value",1.04
same,normalized growth,"S. cerevisiae deletion strains, locus YLR371W, strain rom2, stronger effect = lower value",0.391 (active)
same,normalized growth,"S. cerevisiae deletion strains, locus YLR418C, strain cdc73, stronger effect = lower value",0.261 (active)
same,normalized growth,"S. cerevisiae deletion strains, locus YML016C, strain PPZ1, stronger effect = lower value",1.01
same,normalized growth,"S. cerevisiae deletion strains, locus YML032C, strain rad52, stronger effect = lower value",0.408 (active)
same,normalized growth,"S. cerevisiae deletion strains, locus YML124C, strain tub3, stronger effect = lower value",0.554 (active)
same,normalized growth,"S. cerevisiae deletion strains, locus YMR078C, strain ctf18, stronger effect = lower value",0.852 (active)
same,normalized growth,"S. cerevisiae deletion strains, locus YMR223W, strain ubp8, stronger effect = lower value",0.315 (active)
same,normalized growth,"S. cerevisiae deletion strains, locus YMR263W, strain SAP30, stronger effect = lower value",1.01
same,normalized growth,"S. cerevisiae deletion strains, locus YMR307W, strain GAS1, stronger effect = lower value",1.01
same,normalized growth,"S. cerevisiae deletion strains, locus YNL067W, strain RPL9B, stronger effect = lower value",1.01
same,normalized growth,"S. cerevisiae deletion strains, locus YNL128W, strain TEP1, stronger effect = lower value",1
same,normalized growth,"S. cerevisiae deletion strains, locus YNL153C, strain GIM3, stronger effect = lower value",1.01
same,normalized growth,"S. cerevisiae deletion strains, locus YNL233W, strain BNI4, stronger effect = lower value",1
same,normalized growth,"S. cerevisiae deletion strains, locus YNL250W, strain rad50, stronger effect = lower value",1.02
same,normalized growth,"S. cerevisiae deletion strains, locus YNL271C, strain bni1, stronger effect = lower value",1.02
same,normalized growth,"S. cerevisiae deletion strains, locus YNL298W, strain CLA4, stronger effect = lower value",1.03
same,normalized growth,"S. cerevisiae deletion strains, locus YNL307C, strain MCK1, stronger effect = lower value",0.222 (active)
same,normalized growth,"S. cerevisiae deletion strains, locus YNL322C, strain KRE1, stronger effect = lower value",1
same,normalized growth,"S. cerevisiae deletion strains, locus YNR052C, strain pop2, stronger effect = lower value",0.137 (active)
same,normalized growth,"S. cerevisiae deletion strains, locus YOL006C, strain TOP1, stronger effect = lower value",1.04
same,normalized growth,"S. cerevisiae deletion strains, locus YOL012C, strain htz1",2.5 [resistant] (active)
same,normalized growth,"S. cerevisiae deletion strains, locus YOL147C, strain pex11, stronger effect = lower value",0.451 (active)
same,normalized growth,"S. cerevisiae deletion strains, locus YOR061W, strain CKA2, stronger effect = lower value",0.998
same,normalized growth,"S. cerevisiae deletion strains, locus YOR069W, strain VPS5, stronger effect = lower value",1
same,normalized growth,"S. cerevisiae deletion strains, locus YOR136W, strain idh2, stronger effect = lower value",0.531 (active)
same,normalized growth,"S. cerevisiae deletion strains, locus YOR144C, strain elg1, stronger effect = lower value",0.619 (active)
same,normalized growth,"S. cerevisiae deletion strains, locus YOR184W, strain ser1, stronger effect = lower value",1.02
same,normalized growth,"S. cerevisiae deletion strains, locus YOR316C, strain cot1, stronger effect = lower value",0.416 (active)
same,normalized growth,"S. cerevisiae deletion strains, locus YPL055C, strain LGE1, stronger effect = lower value",0.976
same,normalized growth,"S. cerevisiae deletion strains, locus YPL241C, strain CIN2, stronger effect = lower value",0.98
same,normalized growth,"S. cerevisiae deletion strains, locus YPR119W, strain clb2, stronger effect = lower value",0.645 (active)
same,normalized growth,"S. cerevisiae deletion strains, locus YPR141C, strain kar3, stronger effect = lower value",1.02
same,normalized growth,"S. cerevisiae deletion strains, locus YPR163C, strain tif3, stronger effect = lower value",0.37 (active)
same,normalized growth,"S. cerevisiae deletion strains, locus YPR167C, strain met16, stronger effect = lower value",0.33 (active)
same,normalized growth,"S. cerevisiae deletion strains, strain wtn01, stronger effect = lower value",0.229 (active)
same,normalized growth,"S. cerevisiae strains, strain wild type, stronger effect = lower value",0.984
